# Data as given in the supplement of paper PMC8975748.
# Where a name gives a salt, the structure may show the parent alone. ± gives the standard deviation of the averaged measurements.
# Legend:
# [1] = tested on: Saccharomyces cerevisiae BY4741 SeMeCo community; experiment: mean cell size (pixel area) (pixels); higher = larger cells; settings: 10 µM; 24 h; SM minimal medium
# Outline: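 A four-plasmid fluorescent Saccharomyces cerevisiae BY4741 community was tested; each plasmid complements one auxotrophy and carries a fluorescent marker. An overnight preculture at OD600 = 1.0 was diluted to OD600 = 0.3, and 70 µl was added to 384-well plates acoustically predosed with drug (final 10 µM) in SM medium for 24 h. Cells were fixed with paraformaldehyde and imaged by automated confocal microscopy, with analysis in Harmony. Mean cell pixel area per well is averaged over 3 replicates. Same SeMeCo high-content imaging drug screen: Selleck FDA-approved drugs at 10 µM, 24 h in SM medium, 384-well plates, 3 replicates.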
# [2] = tested on: Saccharomyces cerevisiae BY4741 SeMeCo community; experiment: z-score of prototroph abundance vs DMSO median; higher = larger share of this subpopulation than in DMSO controls; settings: 10 µM; 24 h; SM minimal medium; subpopulation (auxotrophy): Prototroph
# Outline: (§1)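 Cells of a Saccharomyces cerevisiae BY4741 community, carrying four plasmids that each restored one auxotrophy and encoded a distinct fluorescent protein, were pre-grown overnight to OD600 1.0 and diluted to 0.3. A 70 µl volume was added to 384-well plates acoustically predosed with library drugs (10 µM final) and grown 24 h in minimal SM medium. After paraformaldehyde fixation, automated confocal microscopy was used, with single-auxotroph fluorescent strains for thresholds and autofluorescence correction. The abundance of each subpopulation was scored as a z-score against the vehicle-well median.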
# [3] = tested on: Saccharomyces cerevisiae BY4741 SeMeCo community; experiment: z-score of subpopulation abundance vs DMSO median, subpopulation auxotrophic for M; higher = larger share of this subpopulation than in DMSO controls; settings: 10 µM; 24 h; SM minimal medium; subpopulation (auxotrophy): M
# Outline: as §1
# [4] = tested on: Saccharomyces cerevisiae BY4741 SeMeCo community; experiment: z-score of subpopulation abundance vs DMSO median, subpopulation auxotrophic for L; higher = larger share of this subpopulation than in DMSO controls; settings: 10 µM; 24 h; SM minimal medium; subpopulation (auxotrophy): L
# Outline: as §1
# [5] = tested on: Saccharomyces cerevisiae BY4741 SeMeCo community; experiment: z-score of subpopulation abundance vs DMSO median, subpopulation auxotrophic for U; higher = larger share of this subpopulation than in DMSO controls; settings: 10 µM; 24 h; SM minimal medium; subpopulation (auxotrophy): U
# Outline: as §1
# [6] = tested on: Saccharomyces cerevisiae BY4741 SeMeCo community; experiment: z-score of subpopulation abundance vs DMSO median, subpopulation auxotrophic for LU; higher = larger share of this subpopulation than in DMSO controls; settings: 10 µM; 24 h; SM minimal medium; subpopulation (auxotrophy): LU
# Outline: as §1
# [7] = tested on: Saccharomyces cerevisiae BY4741 SeMeCo community; experiment: z-score of subpopulation abundance vs DMSO median, subpopulation auxotrophic for LM; higher = larger share of this subpopulation than in DMSO controls; settings: 10 µM; 24 h; SM minimal medium; subpopulation (auxotrophy): LM
# Outline: as §1
# [8] = tested on: Saccharomyces cerevisiae BY4741 SeMeCo community; experiment: z-score of subpopulation abundance vs DMSO median, subpopulation auxotrophic for HM; higher = larger share of this subpopulation than in DMSO controls; settings: 10 µM; 24 h; SM minimal medium; subpopulation (auxotrophy): HM
# Outline: as §1
# [9] = tested on: Saccharomyces cerevisiae BY4741 SeMeCo community; experiment: z-score of subpopulation abundance vs DMSO median, subpopulation auxotrophic for UM; higher = larger share of this subpopulation than in DMSO controls; settings: 10 µM; 24 h; SM minimal medium; subpopulation (auxotrophy): UM
# Outline: as §1
# [10] = tested on: Saccharomyces cerevisiae BY4741 SeMeCo community; experiment: z-score of subpopulation abundance vs DMSO median, subpopulation auxotrophic for HL; higher = larger share of this subpopulation than in DMSO controls; settings: 10 µM; 24 h; SM minimal medium; subpopulation (auxotrophy): HL
# Outline: as §1
# [11] = tested on: Saccharomyces cerevisiae BY4741 SeMeCo community; experiment: z-score of subpopulation abundance vs DMSO median, subpopulation auxotrophic for HLU; higher = larger share of this subpopulation than in DMSO controls; settings: 10 µM; 24 h; SM minimal medium; subpopulation (auxotrophy): HLU
# Outline: as §1
# [12] = tested on: Saccharomyces cerevisiae BY4741 SeMeCo community; experiment: z-score of subpopulation abundance vs DMSO median, subpopulation auxotrophic for HLM; higher = larger share of this subpopulation than in DMSO controls; settings: 10 µM; 24 h; SM minimal medium; subpopulation (auxotrophy): HLM
# Outline: as §1
# [13] = tested on: Saccharomyces cerevisiae BY4741 SeMeCo community; experiment: z-score of subpopulation abundance vs DMSO median, subpopulation auxotrophic for HUM; higher = larger share of this subpopulation than in DMSO controls; settings: 10 µM; 24 h; SM minimal medium; subpopulation (auxotrophy): HUM
# Outline: as §1
# [14] = tested on: Saccharomyces cerevisiae BY4741 SeMeCo community; experiment: z-score of subpopulation abundance vs DMSO median, subpopulation auxotrophic for LUM; higher = larger share of this subpopulation than in DMSO controls; settings: 10 µM; 24 h; SM minimal medium; subpopulation (auxotrophy): LUM
# Outline: as §1
# [15] = tested on: Saccharomyces cerevisiae BY4741 SeMeCo community; experiment: z-score of subpopulation abundance vs DMSO median, subpopulation auxotrophic for HLUM; higher = larger share of this subpopulation than in DMSO controls; settings: 10 µM; 24 h; SM minimal medium; subpopulation (auxotrophy): HLUM
# Outline: as §1
# [16] = tested on: Saccharomyces cerevisiae BY4741 SeMeCo community; experiment: z-score of subpopulation abundance vs DMSO median, subpopulation auxotrophic for H; higher = larger share of this subpopulation than in DMSO controls; settings: 10 µM; 24 h; SM minimal medium; subpopulation (auxotrophy): H
# Outline: as §1
# [17] = tested on: Saccharomyces cerevisiae BY4741 SeMeCo community; experiment: z-score of subpopulation abundance vs DMSO median, subpopulation auxotrophic for HU; higher = larger share of this subpopulation than in DMSO controls; settings: 10 µM; 24 h; SM minimal medium; subpopulation (auxotrophy): HU
# Outline: as §1
Compound,mean cell size [1],z-score of prototroph abundance [2],z-score of subpopulation abundance [3],z-score of subpopulation abundance [4],z-score of subpopulation abundance [5],z-score of subpopulation abundance [6],z-score of subpopulation abundance [7],z-score of subpopulation abundance [8],z-score of subpopulation abundance [9],z-score of subpopulation abundance [10],z-score of subpopulation abundance [11],z-score of subpopulation abundance [12],z-score of subpopulation abundance [13],z-score of subpopulation abundance [14],z-score of subpopulation abundance [15],z-score of subpopulation abundance [16],z-score of subpopulation abundance [17]
CCN1CCN(C(=O)N[C@@H](C(=O)N[C@@H]2C(=O)N3C(C(=O)O)=C(CSc4nnnn4C)CS[C@H]23)c2ccc(O)cc2)C(=O)C1=O [Cefoperazone],12.5 ± 0.21,0.07,0.6,0.4,-0.72,-0.39,1.36,0.3,0.26,0.07,-0.34,0.34,-0.49,0.47,0.24,–,–
CN1[C@@H]2CC[C@H]1C[C@@H](OC(=O)c1c[nH]c3ccccc13)C2 [Tropisetron HCl],12.57 ± 0.083,-1,1.04,0.79,-0.06,1,1.09,0.26,0.28,-0.91,0.2,-0.38,0.19,0.15,1.3,-0.68,–
CC(NCCC(c1ccccc1)c1ccccc1)c1ccccc1 (configuration not stated) [Fendiline hydrochloride],12.1 ± 0.2,1.56,-1.56,0.03,-0.43,-0.77,-0.45,-1.15,-1.15,-0.41,-0.27,-0.59,-0.72,0.05,-0.29,-1.47,–
Clc1ccc(CSC(Cn2ccnc2)c2ccc(Cl)cc2Cl)cc1 (configuration not stated) [Sulconazole Nitrate],12.1 ± 0.16,-9.61,-2.96,-0.34,1.17,-2.59,-2.53,2.74,5.19,11,7.54,24.7,6.12,0.84,–,22,14.1
C[C@H]1NCc2cc(-c3ccc4c(=O)c(C(=O)O)cn(C5CC5)c4c3OC(F)F)ccc21 [Garenoxacin],12.34 ± 0.078,-0.68,0.86,-0.44,0.6,-0.05,0.15,0.28,-0.07,0.46,0.74,0.1,0.84,–,-0.08,-0.22,–
NC(=O)[C@@H]1CC[C@@H]2CN1C(=O)N2OS(=O)(=O)O [Avibactam sodium],12.68 ± 0.1,-0.66,0.79,0.6,–,1.12,0.78,0.85,0.5,-0.05,0.1,0.54,-0.02,–,1.05,-0.62,–
CCC[C@@H]1C[C@@H](C(=O)N[C@@H]([C@H]2O[C@H](SC)[C@H](O)[C@@H](O)[C@H]2O)[C@H](C)Cl)N(C)C1 [Clindamycin HCl],12.61 ± 0.074,-0.3,0.72,0.8,-0.42,-0.2,0.83,0.38,0.35,0.26,-0.02,0.06,-0.28,0.28,–,-0.08,-0.26
Nc1nc2c(ncn2COC(CO)CO)c(=O)[nH]1 [Ganciclovir],12.4 ± 0.16,-0.25,0.43,0,0.17,-0.06,-0.15,-0.15,0.96,-0.27,0.54,-0.21,0.33,-0.04,–,–,-0.11
CC(C)NNC(=O)c1ccncc1 [Iproniazid],12.4 ± 0.22,-0.56,-0.2,-0.39,1.2,1.04,0.08,-0.24,0.66,-0.1,0.8,-0.85,0.2,0.03,–,–,0.46
c1cnc(N2CCN(Cc3ccc4c(c3)OCO4)CC2)nc1 [Piribedil],12.6 ± 0.18,-0.35,0.35,0.51,0.44,0.48,0.32,0.27,-0.82,0.51,0.22,1.03,-0.11,0.73,-0.28,0.27,–
CNCCCC1c2ccccc2C=Cc2ccccc21 [Protriptyline hydrochloride],12.4 ± 0.15,-0.57,-0.4,-0.45,0.84,0.57,-0.93,-0.42,–,0.25,0.54,-0.07,0.54,0.28,-0.01,0.19,–
O=C(O)CCc1nc(-c2ccccc2)c(-c2ccccc2)o1 [Oxaprozin],13 ± 0.46,–,-1.37,-0.53,-1.97,-2.1,-1,-0.83,–,-0.56,-0.7,-0.64,-1.67,-1.68,-0.44,-0.36,–
CC(=O)N1CCN(c2ccc(OCC3COC(Cn4ccnc4)(c4ccc(Cl)cc4Cl)O3)cc2)CC1 (configuration not stated) [Ketoconazole],11.9 ± 0.21,0.99,-1.31,-0.63,-0.47,-0.4,-0.27,-1.06,–,–,-0.27,-0.67,0.03,-0.27,-0.62,–,–
CC(=O)O[C@]1(C(C)=O)CC[C@H]2[C@@H]3C[C@H](C)C4=CC(=O)CC[C@]4(C)[C@H]3CC[C@@]21C [Medroxyprogesterone acetate],12.6 ± 0.18,0.03,0.21,-0.93,0.34,0.01,-0.1,0.17,0.34,-0.1,-0.17,-0.12,-0.19,-0.28,–,0.12,0.62
